Wnt act: Wnt/beta-catenin pathway activation | Wnt/beta-catenin reporter cell assay, activator, plate reader | activation, % at 9.35 µM | 1.2% of 300,000 active | AID 743398; in the data active = activation above about 30%, passing the limit was not always enough
AHR act: activators of human aryl hydrocarbon receptor | P35869 | AHR-responsive luciferase reporter cells, luminescence | activation, % at 5 µM | 2.5% of 320,000 active; in the data active = activation above about 47%
Target sequence (P35869 whole entry, looked up): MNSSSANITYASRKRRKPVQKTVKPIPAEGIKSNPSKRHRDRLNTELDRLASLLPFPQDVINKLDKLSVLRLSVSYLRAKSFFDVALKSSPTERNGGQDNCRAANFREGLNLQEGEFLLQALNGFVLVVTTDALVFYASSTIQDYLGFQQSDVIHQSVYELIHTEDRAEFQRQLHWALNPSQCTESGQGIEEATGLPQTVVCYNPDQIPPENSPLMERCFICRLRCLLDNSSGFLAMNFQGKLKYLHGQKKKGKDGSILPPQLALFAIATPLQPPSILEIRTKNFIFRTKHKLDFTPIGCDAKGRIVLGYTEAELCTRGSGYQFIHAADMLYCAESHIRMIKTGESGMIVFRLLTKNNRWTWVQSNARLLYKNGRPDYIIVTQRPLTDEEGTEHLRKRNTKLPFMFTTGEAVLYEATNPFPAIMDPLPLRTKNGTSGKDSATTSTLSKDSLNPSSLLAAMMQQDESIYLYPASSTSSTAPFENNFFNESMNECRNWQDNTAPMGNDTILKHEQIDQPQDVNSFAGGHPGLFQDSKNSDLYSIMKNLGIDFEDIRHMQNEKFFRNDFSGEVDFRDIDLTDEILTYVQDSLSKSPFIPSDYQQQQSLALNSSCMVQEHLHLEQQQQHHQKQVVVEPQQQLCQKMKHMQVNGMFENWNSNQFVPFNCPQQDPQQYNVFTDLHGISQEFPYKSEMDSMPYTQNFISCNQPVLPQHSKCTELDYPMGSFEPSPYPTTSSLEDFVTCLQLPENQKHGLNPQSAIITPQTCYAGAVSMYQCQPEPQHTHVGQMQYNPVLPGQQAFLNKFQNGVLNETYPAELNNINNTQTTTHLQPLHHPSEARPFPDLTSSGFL
MITF TRPM1 HTS: MITF TRPM1 promoter activation in melanoma cells. SK-MEL-5 TRPM1-promoter luciferase, 24 h; % of positive control, neutral wells = 0. 0.75% of 300,000 active. activation, % at 12.5 µM;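 active = mean activation of at least 80% with every replicate also reaching 80%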
esBAF inh: blocks esBAF chromatin remodeling in mouse ES cells | reporter increase, % at 12.5 µM | 2% of 350,000 active | Bmi1-luciferase knock-in reporter, 24 h; 100% = twice the neutral-well signal; in the data active = activation above about 40%;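 also: a rise in the Bmi1 reporter signal indicates esBAF inhibition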
FXN GAA850 act: activators of GAA850 frataxin (FXN) promoter | HEK293 lucGAA850 FXN promoter luciferase reporter, 24 h; percent of 10 µM SAHA response | activation, % at 6 µM | 0.56% of 360,000 active | AID 540364;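 active = activation above the average of all compounds screened plus 3 SD, cutoff fixed separately per campaign, cut at about 7.5% in these data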
AHR act cf: human AHR activation, confirmation; shares compounds with AHR act; human cells, AHR-responsive luciferase reporter, luminescence; activation, % at 9 µM; 87% of 2,300 active; AID 2845; in the data active = activation above about 49%;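 also: HepG2 hepatoma cells carrying a DRE-driven firefly luciferase reporter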
PXR counter: activates human PXR in AHR activator counter-screen; shares compounds with AHR act; cell-based PXR reporter, luciferase luminescence; activation, % at 11.6 µM; 88% of 2,300 active; AID 434939; in the data active = activation above about 11%;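 also: human hepatoma DPX-2 cells expressing full-length human PXR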
Numbers stand for hits; - = inactive; . = not tested or not shown. Rows were chosen to be rich in hits. Some 4.2% of all compounds tested hit in one or more screens of this group.

SMILES	Wnt act	AHR act	MITF TRPM1 HTS	esBAF inh	FXN GAA850 act	AHR act cf	PXR counter
COc1ccc(NC(=O)O/N=C/c2ccccc2Cl)cc1	-	-	-	.	-	.	.
O=C(CN1CCCCCC1)Nc1ccc(Br)cc1	.	84	-	-	-	112	60
O=C(C[C@H]1CC[C@@H](NC(=O)C2CCC2)[C@@H](CO)O1)Nc1nccs1	.	.	.	-	.	.	.
CN(C)C(=O)c1ccc(-c2cccc(-c3nc(C(=O)NC4CCCC4)cc4c3[C@H](CCO)N([S@@](=O)C(C)(C)C)C4)c2)cc1	.	.	.	-	.	.	.
C[C@H](CO)N1C[C@H](C)[C@H](CN(C)Cc2ccc(C(=O)O)cc2)OCCCC[C@H](C)Oc2ccc(NS(=O)(=O)c3ccc(F)cc3)cc2C1=O	.	.	.	-	.	.	.
COc1ccc(-c2cc(C(F)(F)F)nc(N)n2)cc1	-	-	-	-	-	.	.
Cc1ccccc1OC(C)C(=O)Nc1ccc2c(c1)OCO2 (stereo unspecified)	-	102	-	.	-	51	36
Cn1cc(/C=C2\SC(=S)N(N3CCOCC3)C2=O)c2ccccc21	-	107	-	.	-	-	-
Fc1ccccc1-c1ccc(/C=N/Nc2nc3ccccc3[nH]2)o1	53	84	-	.	-	78	11
CCCNC(=O)N(C)C[C@@H]1Oc2cc(-c3ccc(C)cc3)ccc2S(=O)(=O)N([C@H](C)CO)C[C@@H]1C	.	.	.	-	.	.	.
O=C1c2ccccc2C(=O)N1CCC1=CCCCC1	.	103.2	-	54.2	-	120.8	17.0
Cn1c(SCC(=O)NCc2ccccc2)nc2c([nH]c3ccccc32)c1=O	.	84	.	.	.	97	126
COc1cc(NC(=O)c2cc(C)on2)cc(C(=O)Nc2cccc(C(F)(F)F)c2)c1	-	130	-	-	-	106	21
COc1c2ccoc2nc2c(OC)cccc12	-	-	-	-	-	.	.
C#CCn1cc(/C=N/NC(=O)COc2cccc3cccnc23)c2ccccc21	.	103.4	-	.	-	62.6	.
COc1c(F)cccc1C1=CC(=O)C[C@H](c2ccc3c(c2)OCO3)C1	-	101	-	-	-	76	66
COc1ccc(NC(=O)Nc2cccc3c2O[C@H](CN(C)S(=O)(=O)c2ccc(F)cc2)[C@H](C)CN([C@@H](C)CO)C3=O)cc1	.	.	.	-	.	.	.
COc1ccccc1NC(=O)C(=O)NCc1ccccc1Cl	-	-	-	-	-	.	.
COc1ccc(C2CC(c3cccs3)=NN2C(=O)CSc2nc3ccccc3o2)cc1 (stereo unspecified)	-	93	-	-	-	50	45
C[C@@H]1CN([C@@H](C)CO)C(=O)Cc2cc(NC(=O)CCCN(C)C)ccc2O[C@@H]1CN(C)S(=O)(=O)c1ccccc1	.	.	.	-	.	.	.
C/C(=N\NS(=O)(=O)c1ccc(C)c([N+](=O)[O-])c1)c1cc2ccccc2o1	.	-	-	.	-	.	.
CCOc1ccc(Nc2nc(-c3sc(N)nc3C)cs2)cc1	-	114.3	-	-	-	112.3	16.6
COc1ccc(-n2nc3cc(N)c(Br)cc3n2)cc1	-	98.0	.	57.0	-	124.2	29.5
CCc1nc2ccccc2c(C(=O)OCc2nc3ccccc3c(=O)[nH]2)c1C	-	118	-	-	-	86	54
[O-][n+]1c2ccccc2c2n1CCN=C2c1ccc(Cl)cc1	-	102	-	-	-	115	12
SMILES	Wnt act	AHR act	MITF TRPM1 HTS	esBAF inh	FXN GAA850 act	AHR act cf	PXR counter
O=C(N=Nc1c(O)[nH]c2ccc(Br)cc12)c1ccccc1-n1cccc1	-	-	-	-	-	.	.
O=C(/C=C/c1ccc2c(c1)OCO2)c1cccnc1	-	-	-	-	-	.	.
C[C@@H]1CCCCO[C@H](CN(C)S(=O)(=O)c2cn(C)cn2)[C@@H](C)CN([C@@H](C)CO)C(=O)c2cc(NC(=O)Cc3ccccc3)ccc2O1	.	.	.	-	.	.	.
Cn1cc(/C=C2/SC(=O)N(c3ccccc3)C2=O)c2ccccc21	-	101	-	.	-	87	17
O=C(Nc1ccc(Cl)c(-c2nc3ccccc3[nH]2)c1)c1ccc2c(c1)OCO2	-	86.3	-	.	-	93.0	19.2
CC(=O)Nc1ccc2c(c1)C(=O)c1ccccc1C2=O	.	152	.	-	-	121	35
CCN(CC)c1ccc(/C=N/N(c2ccccc2)c2ccccc2)c(O)c1	-	94	-	-	-	90	97
Cc1nc2ccc(C(=O)Nc3ccc4nc[nH]c4c3)cc2[nH]1	-	-	.	-	-	.	.
Cc1ccc(NC(=O)c2cc(-c3cc(Cl)ccc3O)n[nH]2)cc1C	-	.	-	-	-	.	.
O=C(NC1CC1)C1=C[C@H](c2ccc(C(F)(F)F)cc2)C[C@H](OCCCCO)O1	-	99.8	-	-	-	-	13.5
COCC(=O)N/N=C/c1ccc(Sc2nc3ccccc3s2)o1	-	86	.	-	-	81	22
CN1CCN(c2ccc(Cl)cc2NC(=O)C2COc3ccccc3O2)CC1 (stereo unspecified)	-	108	.	-	-	90	30
Cc1ccccc1C(=O)NC(=S)NCCc1ccccc1	.	85.8	-	.	-	103.7	26.9
C[C@@H]1CCCCO[C@@H](CN(C)C(=O)Nc2ccccc2)[C@H](C)CN([C@@H](C)CO)C(=O)c2cc(NC(=O)c3ccncc3)ccc2O1	.	.	.	-	.	.	.
COc1ccc(C)cc1NC(=O)c1ccc2c(c1)OCO2	.	104	-	-	-	116	26
COCC(=O)Nc1ccc2c(c1)C(=O)N(C)C[C@H](OC)[C@H](C)CN(C(=O)NC(C)C)[C@H](C)CO2	.	.	.	-	.	.	.
CC(/C=C/c1cccc([N+](=O)[O-])c1)=N/NC(=O)c1cccnc1	-	85	-	.	-	77	.
O=C(Cn1cnc2ccccc2c1=O)Nc1ccc2c(c1)OCO2	-	92.7	-	57.1	-	70.2	17.5
O=C(C1CC1)N1CC[C@@H]2[C@@H](CO)Nc3ccc(Br)cc3[C@@H]21	.	.	.	-	.	.	.
O=C(Nc1nc(-c2ccccn2)cs1)C1COc2ccccc2O1 (stereo unspecified)	-	-	-	-	-	.	.
Nc1nc(-c2ccccc2)c(N=Nc2ccc(Cl)cc2)s1	-	119.7	-	.	-	88.0	13.5
O=c1c2ccccc2[nH]c(=S)n1CCc1ccccc1	-	121.0	-	.	-	159.0	38.2
C(=N\Nc1nc2ccccc2s1)/c1ccco1	-	103	-	-	-	105	30
C[C@@H]1CCCCO[C@@H](CN(C)C(=O)CCCN(C)C)[C@@H](C)CN([C@@H](C)CO)C(=O)c2cc(NC(=O)Nc3ccc(C(F)(F)F)cc3)ccc2O1	.	.	.	-	.	.	.
C[C@@H]1CN([C@H](C)CO)C(=O)Cc2cc(NC(=O)CCN3CCOCC3)ccc2O[C@H]1CN(C)S(=O)(=O)c1cccs1	.	.	.	-	.	.	.
SMILES	Wnt act	AHR act	MITF TRPM1 HTS	esBAF inh	FXN GAA850 act	AHR act cf	PXR counter
Oc1c(Br)cc(C2N=C(c3ccccc3)NO2)cc1Br (stereo unspecified)	.	94.4	-	.	-	91.9	17.6
CC1CN(c2nc(-c3ccc(Br)cc3)nnc2-c2ccccc2)CC(C)N1 (stereo unspecified)	-	87	-	-	-	47	21
CCN(Cc1ccccc1)c1ccc(/C=C(\C#N)c2ccccn2)cc1	96.2	86.4	121.2	77.2	-	70.1	43.9
O=C(Nc1ccc2c(c1)[C@H]1C[C@@H](CC(=O)N3CCc4ccccc4C3)O[C@H](CO)[C@H]1O2)C1CCC1	.	.	.	-	.	.	.
COc1ccc(C2CC(c3ccc4ccccc4c3)=NN2C(=O)CNC2CCCCC2)cc1 (stereo unspecified)	-	-	-	.	-	.	.
C[C@H]1CN([C@@H](C)CO)C(=O)c2cccc(NC(=O)C3CCOCC3)c2O[C@@H]1CN(C)S(=O)(=O)c1cccs1	.	.	.	-	.	.	.
Cc1cc(/C=C2\NC(=S)NC2=O)c(C)n1-c1cccnc1	-	100	.	-	-	59	33
